We go through 40 molecules from PubChem BioAssay (NCI).

Compounds without any hit were thinned out: in the full panel of roughly 83,000, 20% have a hit.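 A percent growth of 40 corresponds to 60% growth inhibition; 0 means no net growth; -100 means all cells died. Active threshold: below 10.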 Values without a mark were called inactive. Active and inactive are the calls of the source.

The subject of one assay is SW-620 colon. Description: NCI-60 one-dose screen, 48 h (100 = growth as untreated, 0 = no growth, -100 = all killed). The note with it: 10 µM unless noted.
Take `O=C1/C(=C/c2ccc(-c3ccc(Br)cc3)o2)SC(=S)N1CCc1ccc(O)cc1`: the growth was 81.2%.
Turning to `O=C1CC(N2C(=O)/C(=C/C(Cl)=C\c3ccc([N+](=O)[O-])cc3)SC2=S)C(=O)N1c1ccc(Cl)cc1` (stereo not drawn), the growth is 3.41% (active).
`CCN(CC)c1nc(SCc2ccccc2Cl)ncc1C`: the growth is 105%.
As for `N#Cc1c(-c2ccccc2)cc(-c2ccccc2)n(CCCCCC(=O)Nc2ccccc2N)c1=O`, the growth was 86.2%.
Regarding `CCS/C(Nc1ccccc1)=C(\C#N)C(=O)N/N=C/c1ccc(Cl)cc1Cl`, the growth is 18.6%.
In the case of `N#CC1=C(N)Oc2c(sc3c(Br)cccc23)C1c1ccc(F)cc1` (stereo not drawn), the growth is 32.2%.
With `O=C(Cn1c2c(c3ccccc31)CCCC2)Nc1ccc(-c2nc3ccccc3s2)cc1`, the growth is 109%.
Regarding `COc1cc(-c2csc(NC(=O)c3cc(-n4cnc(C)c4)cc(C(F)(F)F)c3)n2)cc(OC)c1OC`, the growth was 77.9%.
On the same count and under the same terms, then `CCN(CC)CCCN1C(=O)c2c(c(C)c3c(oc4cc(O)ccc43)c2C)C1=O`, with -36% (active); and `COc1cc2oc(-c3cccc(NC(=O)c4cccc(Br)c4)c3)cc(=O)c2c(OC)c1OC`, with 65.1%; and `O=C(Cn1c(=O)sc2nc3ccccc3nc21)Nc1ncc(Cc2cccc(Cl)c2Cl)s1`, with 100%.
Consider `COc1ccc(OC)c(C(=O)/C=C/c2cc3c(c(OC)c2OC)OCO3)c1`, for which the growth is 68.8%.
Turning to `COC(=O)CCC(=O)C(=O)OC`, the growth is 29.9% [10 mM].
Still for that read-out and setting: the same measure for `O=C1c2c(c3c4ccccc4[nH]c3c3ccc4ccccc4c23)C(=O)N1CCN1CCCCC1`: 30.5%.
Regarding `CCO/C=N/C1=C(C#N)C(c2ccc(OC)cc2)c2sc3c(F)cccc3c2O1` (stereo not drawn), the growth is 22.4%.
`COCCn1c(-c2csc(-c3cn(C)c4ccc(OC)cc34)n2)cc2cccnc21`: the growth is 15.1%.
Still for that read-out and setting: then `CN1C(=O)/C(=C/c2cn(-c3ccccc3)nc2-c2ccccc2)SC1=S`, with 98.8%.
As to `CC(C)NC1CCC(Nc2ccnc3cc(Cl)ccc23)CC1` (stereo not drawn), the growth was 91.7%.
In the case of `O=S(=O)(Nc1cc(Br)c(O)c2ccccc12)c1ccc(F)cc1`, the growth was 104%.
As to `CCN(CC)CCOc1ccc(-c2c(-c3ccccc3)c(=O)oc3ccccc23)cc1`, the growth is 87.3%.
As to `O=C(/C=C/c1cn(-c2ccccc2)nc1-c1ccc([N+](=O)[O-])cc1)c1ccc(Cl)cc1`, the growth is -27.6% (active).
For the molecule `Cc1cc2c(O)c(-c3cccc(Cl)c3)c3sc(=O)oc3c2cc1C`, the growth was 35%.
With `Cc1cccc(Cl)c1NC(=O)c1ccc2nc(NC(=O)NCCN(C)C)sc2c1`, the growth is 103%.
For the molecule `O=C(c1ccccc1)C1C(=O)N2C(=S)N(c3ccccc3)C(=O)C2C1c1ccc(Cl)cc1` (stereo not drawn), the growth is 102%.
For `N#Cc1nc(-c2ccccc2)oc1S(=O)(=O)N1CCOCC1`, the growth is 56.6%.
For the molecule `COC(C(=O)[C@@H](O)[C@@H](C)O)[C@@H]1Cc2cc3cc(O[C@H]4C[C@@H](O[C@H]5C[C@@H](O)[C@H](O)C(C)O5)[C@H](O)C(C)O4)c(C)c(O)c3c(O)c2C(=O)[C@H]1O[C@H]1C[C@@H](O[C@H]2C[C@@H](O[C@H]3C[C@@H](O)[C@H](OC)C(C)O3)[C@@H](O)C(C)O2)[C@H](O)C(C)O1` (stereo partly drawn), the growth was 11.3%.
On the same count and under the same terms, then `CC1=C(C(=O)OC(C)C)C(c2ccc3c(c2)OCO3)NC(=S)N1` (stereo not drawn), with 107%; and `O=C(/C=C/c1ccccc1)c1cccc(OCCCOc2cccc(C(=O)/C=C/c3ccccc3)c2)c1`, with 54.2%.

The next assay relates to MCF7 breast. Described as above. The note with it: 10 µM unless noted.
As for `C=C1C(=O)O[C@H]2[C@H]1CC/C(COC(=O)NCc1cc[nH]c1)=C\CC[C@@]1(C)O[C@@H]21`, the growth was 34.8%.
Take `CSc1nc2sc3c(c2c(=O)n1-c1ccc([N+](=O)[O-])cc1)CCCCC3`: the growth is 86.2%.
Consider `O=C(Nn1c2c(sc1=NCc1ccccc1)C(=O)c1ccccc1C2=O)c1cc2ccc1CCc1ccc(cc1)CC2`, for which the growth was 40%.
The same measure, in the same setting: the same measure for `O=C(CN1C(=O)CCC1=O)Nc1ncc(Cc2ccc(F)cc2)s1`: 92.4%.
For the molecule `Cc1ccc(NC(=S)NNC(=S)NNc2ccccc2)cc1C`, the growth was 98.9%.
As for `CCN(CC)CCOc1ccc(C(=C(C)c2ccc(Cl)cc2)c2ccc(OCCN(CC)CC)cc2)cc1`, the growth is -76.5% (active).
As for `COC(=O)[C@]1(C)CCC[C@]2(C)[C@H]3C[C@H]4C(C(C)C)=C[C@]3(CC[C@H]21)[C@H]1[C@@H]4[C@@H](OCCC#N)CC[C@@H]1OCCC#N`, the growth was 9.07% (active).
With `COc1ccc(-c2cc(-c3ccc(Cl)cc3)c(C#N)c(=O)n2CCCCC(=O)Nc2ccccc2N)cc1`, the growth is 41.6%.
For the molecule `C=C1C(=O)O[C@H]2[C@H]1CC/C(COC(=O)NCc1ccc(Cn3c(=O)sn(CCI)c3=O)cc1)=C\CC[C@@]1(C)O[C@@H]21`, the growth is 24.7%.
Same read-out and setting: the same measure for `CC(=O)OC[C@]12CCC(C)(C)C[C@H]1[C@@]1(O)[C@H](O)C[C@@H]3[C@@]4(C)CCCNC(C)(C)[C@@H]4CC[C@@]3(C)[C@]1(C)CC2`: 102%; for `Cc1cc(=O)[nH]c2c(C#N)cnn12`: 93.2%; for `O=C(OCc1ccc2c(Cl)cc(Cl)c(O)c2n1)n1cncn1`: 23.2%.
As for `O=C1/C(=C/c2ccc(-c3ccc(Br)cc3)o2)SC(=S)N1CCc1ccc(O)cc1`, the growth was 82.6%.
On the same count and under the same terms, the same measure for `O=C1CC(N2C(=O)/C(=C/C(Cl)=C\c3ccc([N+](=O)[O-])cc3)SC2=S)C(=O)N1c1ccc(Cl)cc1` (stereo not drawn): 18.1%; for `CCN(CC)c1nc(SCc2ccccc2Cl)ncc1C`: 106%; for `N#Cc1c(-c2ccccc2)cc(-c2ccccc2)n(CCCCCC(=O)Nc2ccccc2N)c1=O`: 68.4%.
As for `CCS/C(Nc1ccccc1)=C(\C#N)C(=O)N/N=C/c1ccc(Cl)cc1Cl`, the growth was 19.3%.
On to `N#CC1=C(N)Oc2c(sc3c(Br)cccc23)C1c1ccc(F)cc1` (stereo not drawn), for which the growth was 12.1%.
On the same count and under the same terms, the same measure for `O=C(Cn1c2c(c3ccccc31)CCCC2)Nc1ccc(-c2nc3ccccc3s2)cc1`: 30.8%; for `COc1cc(-c2csc(NC(=O)c3cc(-n4cnc(C)c4)cc(C(F)(F)F)c3)n2)cc(OC)c1OC`: 61.8%; for `CCN(CC)CCCN1C(=O)c2c(c(C)c3c(oc4cc(O)ccc43)c2C)C1=O`: -69.2% (active).
As for `COc1cc2oc(-c3cccc(NC(=O)c4cccc(Br)c4)c3)cc(=O)c2c(OC)c1OC`, the growth is 54.8%.
As to `O=C(Cn1c(=O)sc2nc3ccccc3nc21)Nc1ncc(Cc2cccc(Cl)c2Cl)s1`, the growth was 91.6%.
As for `COc1ccc(OC)c(C(=O)/C=C/c2cc3c(c(OC)c2OC)OCO3)c1`, the growth was 31.4%.
The same measure, in the same setting: the same measure for `COC(=O)CCC(=O)C(=O)OC`: 49.8% [10 mM]; for `O=C1c2c(c3c4ccccc4[nH]c3c3ccc4ccccc4c23)C(=O)N1CCN1CCCCC1`: 17.1%; for `CCO/C=N/C1=C(C#N)C(c2ccc(OC)cc2)c2sc3c(F)cccc3c2O1` (stereo not drawn): 12.9%.
For `COCCn1c(-c2csc(-c3cn(C)c4ccc(OC)cc34)n2)cc2cccnc21`, the growth was 47.5%.
For `CN1C(=O)/C(=C/c2cn(-c3ccccc3)nc2-c2ccccc2)SC1=S`, the growth is 83.6%.
For `CC(C)NC1CCC(Nc2ccnc3cc(Cl)ccc23)CC1` (stereo not drawn), the growth is 93.3%.
On the same count and under the same terms, the same measure for `O=S(=O)(Nc1cc(Br)c(O)c2ccccc12)c1ccc(F)cc1`: 49.1%; for `CCN(CC)CCOc1ccc(-c2c(-c3ccccc3)c(=O)oc3ccccc23)cc1`: 89.6%; for `O=C(/C=C/c1cn(-c2ccccc2)nc1-c1ccc([N+](=O)[O-])cc1)c1ccc(Cl)cc1`: 25.4%.
Same read-out and setting: the same measure for `Cc1cc2c(O)c(-c3cccc(Cl)c3)c3sc(=O)oc3c2cc1C`: 26.3%; for `Cc1cccc(Cl)c1NC(=O)c1ccc2nc(NC(=O)NCCN(C)C)sc2c1`: 48.9%; for `O=C(c1ccccc1)C1C(=O)N2C(=S)N(c3ccccc3)C(=O)C2C1c1ccc(Cl)cc1` (stereo not drawn): 65.2%.
In the case of `N#Cc1nc(-c2ccccc2)oc1S(=O)(=O)N1CCOCC1`, the growth is 32.5%.
As to `COC(C(=O)[C@@H](O)[C@@H](C)O)[C@@H]1Cc2cc3cc(O[C@H]4C[C@@H](O[C@H]5C[C@@H](O)[C@H](O)C(C)O5)[C@H](O)C(C)O4)c(C)c(O)c3c(O)c2C(=O)[C@H]1O[C@H]1C[C@@H](O[C@H]2C[C@@H](O[C@H]3C[C@@H](O)[C@H](OC)C(C)O3)[C@@H](O)C(C)O2)[C@H](O)C(C)O1` (stereo partly drawn), the growth was 6.29% (active).
As for `CC1=C(C(=O)OC(C)C)C(c2ccc3c(c2)OCO3)NC(=S)N1` (stereo not drawn), the growth was 98.7%.
Still for that read-out and setting: then `O=C(/C=C/c1ccccc1)c1cccc(OCCCOc2cccc(C(=O)/C=C/c3ccccc3)c2)c1`, with 11.3%.
